Measurements from PubChem BioAssay (NCATS).
Inconclusive results are not listed. A number with no mark means an inactive call. Calls of active or inactive are those of the source. The call rests on the fitted dose curve; in most records, active means well fitted inhibition curve with a large enough effect; inconclusive means small, poorly fitted or top-dose-only effect; inactive means flat fitted curve, though single readings scatter.

Experiment: P-glycoprotein substrates identified in KB-8-5-11 adenocarcinoma cell line, qHTS therapeutic library screen (AID 1346987); further: nearly all actives have a fitted effect of over 65% in size
Conditions: KB-8-5-11 (P-gp overexpressing) viability, CellTiter-Glo, 72 h; series mostly up to 44.5 µM; activity change, negative = cytotoxicity: at the top concentration
Outline: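 Human cervical adenocarcinoma KB-8-5-11 cells, selected in colchicine to over-express P-gp and assayed without it, were exposed for 72 h to titrated compounds. An ATP-based luminescent viability signal gave AC50.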
On the % scale 0 is the no-effect control and ±100 the full control effect; potency means the concentration at half of the fitted maximal effect.

SMILES | activity change, negative = cytotoxicity | Potency | outcome
COc1cc(/C=C/C(=O)OC[C@H]2O[C@H](O[C@]3(CO)O[C@H](CO)[C@@H](O)[C@@H]3O)[C@H](O)[C@@H](O)[C@@H]2O)cc(OC)c1O | 3.72% [at 17.3 µM] | – | –
OC[C@H]1O[C@@H](OCCc2ccc(O)cc2)[C@H](O)[C@@H](O)[C@@H]1O | – | inactive | –
CC(C)CC1(C(=O)OCc2ccc(O[C@@H]3O[C@H](CO)[C@@H](O)[C@H](O)[C@H]3O)cc2)CC(=O)OC(C(=O)O)CC(=O)OCC2OC(O1)C(OC(=O)/C=C/c1ccc(O)cc1)C(O)C2O (some centres undefined) | – | – | inactive [at 9.29 µM]
C=CC(C)(O)CO[C@@H]1O[C@H](CO)[C@@H](O)[C@H](O)[C@H]1O (some centres undefined) | 6.43% | – | –
COc1cc(CC(COC2OC(CO)C(O)C(O)C2O)c2cc(/C=C/CO)cc(OC)c2O)ccc1O (centres undefined) | 9.07% [at 17.3 µM] | – | –
CCOC(=O)Nc1nc2ccccc2[nH]1 | 0.805% | – | –
CN1C(=O)N[C@@H](Cc2c[nH]c3c(Cl)cccc23)C1=O | – | – | inactive
CC(CO[C@@H]1O[C@H](COC(=O)/C=C/c2ccc(O)c(O)c2)[C@@H](O)[C@H](O)[C@H]1O)C1(O)COC(=O)C1 (some centres undefined) | -5.06% [at 17.3 µM] | – | –
CCNC(=O)CCC/C=C\C[C@@H]1[C@@H](/C=C/C(O)CCc2ccccc2)[C@@H](O)C[C@@H]1O (some centres undefined) | – | – | inactive
C=C(C(=O)O)[C@@H]1CC=C2CCC[C@H](C)[C@@]2(C)C1 | – | – | inactive
COc1cc(/C=C/CO)ccc1O[C@@H]1O[C@H](CO)[C@@H](O)[C@H](O)[C@H]1O | 9.81% | – | –
CC(=O)O[C@@H]1[C@@H](OC(=O)/C=C/c2ccccc2)[C@H](C)O[C@@H](O[C@H]2[C@@H]3C=CO[C@@H](O[C@@H]4O[C@H](CO)[C@@H](O)[C@H](O)[C@H]4O)[C@@H]3[C@@]3(CO)O[C@@H]23)[C@@H]1OC(C)=O | – | – | inactive [at 17.3 µM]
COC(=O)C1=CO[C@@H](O[C@@H]2O[C@H](COC(=O)/C=C/c3cc(OC)c(O)c(OC)c3)[C@@H](O)[C@H](O)[C@H]2O)[C@@H]2C(CO)=CC[C@H]12 | – | – | inactive [at 17.3 µM]
O=C(c1ccc(NS(=O)(=O)c2cccc3cccnc23)cc1)N1CCN(CC2CC2)CC1 | -17% | – | –
Cc1cn2c(N)c(Cl)cc(C(=O)NCC3CCN(CC(C)C)CC3)c2n1 | -23.3% | – | –
COc1ccc(C(OC2OC(CO)C(O)C(O)C2O)C(C)O)cc1 (centres undefined) | – | – | inactive
C/C=C/C=C/C=C/C(=O)O[C@@H]1[C@@H](OC)C2=C(C(=O)N(C(C)C(=O)O)C2)[C@@]2(C)CCCC(C)(C)[C@H]12 (some centres undefined) | 0.039% [at 17.3 µM] | – | –
COC1CCCC/C(C)=C/C2C=C(C)C(C)C3C(CC(C)C)NC(=O)C23C(=O)C1 (centres undefined) | 0.0759% [at 17.3 µM] | – | –
CC(C)(C)NCc1cc(Nc2ccnc3cc(Cl)ccc23)c2c(c1O)CCCC2 | 0.372% [at 0.354 µM] | – | –
C[C@@H](OC(=O)/C=C/c1ccc(O)cc1)C1=C[C@]2(C=C[C@@H]3C(C(=O)O)=CO[C@@H](O[C@@H]4O[C@H](CO[C@@H]5O[C@H](CO)[C@@H](O)[C@H](O)[C@H]5O)[C@@H](O)[C@H](O)[C@H]4O)[C@@H]32)OC1=O | – | – | inactive [at 17.3 µM]

SMILES | activity change, negative = cytotoxicity | Potency | outcome
CCCCCCCC(=O)O | -5.07% | – | –
CO[C@H]1C=C2C(CC[C@H](O[C@@H]3O[C@H](CO)[C@@H](O)[C@@H](O)[C@H]3O)C2(C)C)[C@]2(C)CC[C@]3(C)C([C@H](C)C(O)C(C=C(C)C)O[C@@H]4O[C@H](CO)[C@@H](O)[C@@H](O)[C@H]4O)CC[C@@]3(C)C12 (some centres undefined) | 0.439% [at 9.29 µM] | – | –
COC(=O)C1=CO[C@@H](O[C@@H]2O[C@H](CO)[C@@H](O)[C@H](O)[C@H]2O)[C@@H]2[C@@H](C(=O)OC)[C@@H](O)C(O)[C@H]12 (some centres undefined) | 1.87% [at 17.3 µM] | – | –
C=C1CC23CCC4[C@@](C)(CCC[C@@]4(C)C(=O)O)C2CCC1C3 (some centres undefined) | 1.4% | – | –
COC1CC(=O)C23C(=O)NC(CC(C)C)C2C(C)C(C)=CC3/C=C(\C)CCC1O (centres undefined) | 6.49% [at 17.3 µM] | – | –
O=C1C[C@@H](c2ccc(O)cc2)Oc2cc(O)ccc21 | – | – | inactive
COc1cc(/C=C/c2cc(O)cc(O[C@@H]3O[C@H](CO)[C@@H](O)[C@H](O)[C@H]3O)c2)ccc1O | -4.45% [at 17.3 µM] | – | –
COc1c(C)c(C(=O)c2ccc(N)c(C(=O)O)c2)n2ccccc12 | – | inactive | –
COC(=O)c1ccc(O[C@@H]2O[C@H](CO)[C@@H](O)[C@H](O)[C@H]2O)c(OC)c1 | – | – | inactive
CC1OC(O[C@H]2[C@@H](O)C[C@@]3(C)C([C@H](O)C[C@]4(C)C3CC=C3C5CC(C)(C)CC[C@]5(C(=O)OC5OC(CO)C(O)C(O)C5OC5OCC(OC6OCC(OC7OCC(O)C(O)C7O)C(O)C6O)C(OC6OCC(O)(CO)C6O)C5O)CC[C@]34C)[C@]2(C)CO)C(O)C(O)C1O (some centres undefined) | 1.18% [at 9.29 µM] | – | –
CC(C)(O)C1=CCC23COC(C2)C(O)(C(=O)O)CCC13 (centres undefined) | – | – | inactive
COc1ccc([C@H]2Cc3cccc(O)c3C(=O)O2)cc1 | -3.39% | – | –
C[C@@]12C[C@]3(O)O[C@H](O1)[C@]1(COC(=O)c4ccccc4)[C@H]3C[C@@]12O[C@@H]1O[C@H](COC(=O)c2ccccc2)[C@@H](O)[C@H](O)[C@H]1O | – | – | inactive [at 17.3 µM]
CCCCC(CC)COC(=O)CC(C(=O)OCC(CC)CCCC)S(=O)(=O)O (centres undefined) | – | inactive | –
CO[C@H]1C=CO[C@@]2(C)Oc3c(C)c(O)c4c(O)c(c5c(nc6cc(C)ccn65)c4c3C2=O)NC(=O)/C(C)=C\C=C[C@H](C)[C@H](O)[C@@H](C)[C@@H](O)[C@@H](C)[C@H](OC(C)=O)[C@@H]1C | -12% | – | –
Nc1c(N=Nc2ccc(-c3ccc(N=Nc4cc(S(=O)(=O)O)c5ccccc5c4N)cc3)cc2)cc(S(=O)(=O)O)c2ccccc12 | -13% | – | –
COc1cc2c(cc1OC)CN(C(=O)[C@@H](NCc1ccncc1)C(C)(C)C)CC2 | 0.391% | – | –
C[C@@H]1O[C@@H](OC[C@H]2O[C@@H](OCC3CCC4CC3C4(C)C)[C@H](O)[C@@H](O)[C@@H]2O)[C@H](O)[C@H](O)[C@H]1O (some centres undefined) | – | – | inactive [at 17.3 µM]
COc1cc(N2CCC(O)CC2)ccc1Nc1cc(Nc2ccccc2S(=O)(=O)C(C)C)c2cc[nH]c2n1 | – | 11.4 µM (active) | –
